# Mtb RmlCD inh: M. tuberculosis RmlC/RmlD inhibition; inhibition, % at 3.6 µM; RmlC+RmlD coupled enzyme assay, percent inhibition; primary screen in compound mixtures; 160,000 compounds, 0.03% hits; P9WH09+P9WH11; in the data active means inhibition mostly above about 34%, no sharp cut-off
# Target sequence (P9WH09 whole entry, looked up): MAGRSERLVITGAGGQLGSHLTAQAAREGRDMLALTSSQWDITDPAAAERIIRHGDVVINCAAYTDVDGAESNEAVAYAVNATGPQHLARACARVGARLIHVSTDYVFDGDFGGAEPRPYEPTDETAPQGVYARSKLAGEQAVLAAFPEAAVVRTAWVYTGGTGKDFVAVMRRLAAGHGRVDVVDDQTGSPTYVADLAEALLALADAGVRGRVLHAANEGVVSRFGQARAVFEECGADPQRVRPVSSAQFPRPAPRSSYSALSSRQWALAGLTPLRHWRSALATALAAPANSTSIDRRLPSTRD
# Target sequence (P9WH11 whole entry, looked up): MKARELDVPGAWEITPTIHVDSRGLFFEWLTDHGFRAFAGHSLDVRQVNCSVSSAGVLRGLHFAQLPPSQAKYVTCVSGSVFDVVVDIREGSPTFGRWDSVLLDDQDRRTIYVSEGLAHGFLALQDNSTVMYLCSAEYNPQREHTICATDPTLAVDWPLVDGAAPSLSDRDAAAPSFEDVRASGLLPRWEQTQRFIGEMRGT
# The depositor's hits bear a star. The full list was thinned out, with hits kept by preference.
SMILES,Mtb RmlCD inh
N#C/C(=C/c1ccncc1)c1nc2ccccc2s1,-6
CCOC(=O)C1CCCN(C(=S)Nc2cccc(Cl)c2C)C1 (centres undefined),0
COc1ccc(/C=N/NC(=O)c2cccc(OC(F)(F)C(F)F)c2)cc1O,-4
COc1ccc(-c2cc3nc4n(c(=O)c3s2)CCCCC4)cc1,-8
COc1ccc(-c2cc3nc4n(c(=O)c3s2)CCC4)cc1,77*
O=C(Nc1ccc(N=Nc2ccccc2)c(NC(=O)C2CCCO2)c1)C1CCCO1 (centres undefined),-12
Cc1ccc2c(c1)c1ncnc(N3CCN(c4ccccc4)CC3)c1n2C,8
N#C/C(=C\c1ccncc1)c1nc2ccccc2[nH]1,34*
O=C(OC(C(=O)NC1CCCC1)c1ccncc1)C1=Cc2ccccc2OC1 (centres undefined),8
Cc1cc(C)c2c(N)c(C(=O)N/N=C/c3cccs3)sc2n1,55*
Cc1ccccc1NC(=O)COC(=O)c1c[nH]c(=O)[nH]c1=O,0
Cc1ccc2c(c1)c1ncnc(N3CCOCC3)c1n2C,96*
CC1CC(CCC(=O)NC(=S)Nc2ccc(S(N)(=O)=O)cc2)C(=O)O1 (centres undefined),-7
Cc1ccc2nc(NC(=O)c3cc(-c4ccco4)nc4ccccc34)sc2c1,5
COc1ccc(/C=N/Nc2nc(-c3ccc(C)cc3)c(NC(C)=O)s2)cc1OC,5
Cc1cccn2c(=O)c3cc(C(=O)NCCc4ccccc4)c(=N)n(CCCn4ccnc4)c3nc12,11
CCCCOCCCn1c(-c2ccco2)nc2nc3ccccc3nc21,57*
C=CCSC(=C(C#N)C#N)c1cc2c([nH]1)CCCC2,-15
Cc1c(NC(=O)C(C)OC(=O)/C=C/c2ccc3c(c2)OCO3)c(=O)n(-c2ccccc2)n1C (centres undefined),-9
Cc1c(-n2c(SCC(=O)C(C)(C)C)nc3ccccc3c2=O)c(=O)n(-c2ccccc2)n1C,4
CC(=O)Nc1sc(N/N=C/c2ccc(C)cc2)nc1-c1ccc(C)cc1,-6
COc1cc(OC)nc(NC(=O)COC(=O)c2cccc(Cl)c2)n1,3
